The panel holds about 83,000 compounds, 20% with a hit somewhere; the sample as a whole holds those more often.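 Treatment: one concentration, 48 hours, 96-well format. Scoring: percent growth, with anything below 10 considered active.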 The source made the active and inactive calls.
Test system: HS 578T breast
Assay: NCI-60 one-dose screen, 48 h (100 = growth as untreated, 0 = no growth, -100 = all killed)
Conditions: 10 µM

Row | Compound | growth
1 | O=C(O)Cn1ccc2ccccc21 | 108% (inactive)
2 | Cc1ccc2nc(CN(CCN(Cc3nc4ccc(C)cc4[nH]3)Cc3nc4ccc(C)cc4[nH]3)Cc3nc4ccc(C)cc4[nH]3)[nH]c2c1 | -74.1% (active)
3 | CO[C@@]12[C@@H]3NC3CN1C1=C(C(=O)C(N)=C(C)C1=O)[C@@H]2COC(N)=O (stereo partly drawn) | 70.9% (inactive)
4 | COCCn1c(Nc2ccc(C(=O)NO)cc2)nc2ccccc21 | 80.7% (inactive)
5 | N#Cc1c(NN)n(C2OC(CO)C(O)C2O)c2ncnc(N)c12 (stereo not drawn) | 9.12% (active)
6 | CCCCCNCCCCCNc1cc(OC)cc2cccnc12 | 102% (inactive)
7 | Cc1cc(O)ccc1C1=NN(c2ccc(S(N)(=O)=O)cc2)C(=O)CC1 | 18.8% (inactive)
8 | CC(=O)OC1Oc2cc(C)c(C)cc2-c2oc(=O)c(-c3ccc(F)cc3)cc21 (stereo not drawn) | 60.5% (inactive)
9 | CCCCCCCCCCCCCCCC1=NCC[N+]1(CCO)CCO | 75.2% (inactive)
10 | CCOC(=O)C(=CNc1ccccc1Cl)C(=O)OCC | 129% (inactive)
11 | O=[N+]([O-])c1cc(F)c2cccnc2c1O | 105% (inactive)
12 | O=C1C=CC(=O)N1CO | 108% (inactive)
13 | COc1ccc(C2C=C(c3ccc(Cl)cc3)N=C3SC=CN32)cc1 (stereo not drawn) | 93.1% (inactive)
14 | CCCCCc1c(C)[nH]c(/C=C2\N=C(c3ccc[nH]3)C=C2CC)c1C | -27.5% (active)
15 | Cc1nc([C@H]2CC[C@H]3[C@@H]4CCC5=CC(=O)CC[C@]5(C)[C@H]4CC[C@]23C)cs1 | 104% (inactive)
16 | CC(=O)OC1Oc2ccccc2-c2oc3nc(=N)n(C)c-3cc21 (stereo not drawn) | 143% (inactive)
17 | Cn1c(=O)c2c3c(oc2c2ccccc21)C(=O)c1ccccc1C3=O | 93.2% (inactive)

Row | Compound | growth
18 | CN(CCO)c1ccc(N2Cc3ccccc3OC3=C2C(=O)c2c(O)ccc(O)c2C3=O)cn1 | 28.4% (inactive)
19 | Fc1ccc(-c2nnc(N3CCOCC3)c3ccccc23)cc1 | 114% (inactive)
20 | CC(=O)[C@@]1(O)[C@H](C)C[C@H]2[C@@H]3C=C(C)C4=Cc5c(cnn5-c5ccccc5)C[C@]4(C)[C@H]3[C@@H](O)C[C@@]21C | 5.32% (active)
21 | N#Cc1c(N)n(C2OC(CO)C(O)C2O)c2ncnc(N)c12 (stereo not drawn) | -19.2% (active)
22 | CCCCCCCCCCCCCCCCCC1=NC(C)(C)CN1C(C)(C)CO | 15.3% (inactive)
23 | CC1=C(C(=O)Nc2ccc(F)cc2)C(c2ccccc2)C2=C(CC(C)(C)CC2=O)N1 (stereo not drawn) | 82.5% (inactive)
24 | O=C(C(=O)c1cccnc1)c1cccnc1 | 99% (inactive)
25 | Clc1ccc2c(c1)-n1cccc1C(c1ccc3ccccc3c1)=NC2 | 110% (inactive)
26 | COc1cccc(OCC(O)CN2CCN(c3ccccc3)CC2)c1 (stereo not drawn) | 117% (inactive)
27 | CSCCC1NC(=O)C(C(C)=Nc2ccccc2)=C1O (stereo not drawn) | 105% (inactive)
28 | CC(OC(=O)Nc1cccc(Cl)c1)C(=O)O (stereo not drawn) | 96.4% (inactive)
29 | C1=C\CCCCN2CC[C@H]3[C@H](CCCC/C=C\CCCN4C[C@@H](CCCCC/1)C[C@@H]3C4)C2 | 9.63% (active)
30 | CCOc1c(C#N)c2c(N)ncnc2n1C1OC(CO)C(O)C1O (stereo not drawn) | 50.9% (inactive)
31 | COc1cc(/C=C/c2ccc3c(Br)cc(Br)c(O)c3n2)ccc1O | 3.67% (active)
32 | Cc1ccc(O)c(Cc2ccccc2)c1 | 91.3% (inactive)
33 | c1ccc2c(c1)cnc1ccccc12 | 100% (inactive)
34 | O=C(Nc1ccc(Oc2ccc(NC(=O)Nc3ccccc3Cl)cc2)cc1)Nc1ccccc1Cl | 34.5% (inactive)

Test system: NCI/ADR-RES ovarian
Assay: as above
Conditions: 10 µM unless noted

Row | Compound | growth
35 | O=C(O)Cn1ccc2ccccc21 | 103% (inactive)
36 | Cc1ccc2nc(CN(CCN(Cc3nc4ccc(C)cc4[nH]3)Cc3nc4ccc(C)cc4[nH]3)Cc3nc4ccc(C)cc4[nH]3)[nH]c2c1 | -72.5% (active)
37 | CO[C@@]12[C@@H]3NC3CN1C1=C(C(=O)C(N)=C(C)C1=O)[C@@H]2COC(N)=O (stereo partly drawn) | 51.4% (inactive)
38 | COCCn1c(Nc2ccc(C(=O)NO)cc2)nc2ccccc21 | -9.22% (active)
39 | N#Cc1c(NN)n(C2OC(CO)C(O)C2O)c2ncnc(N)c12 (stereo not drawn) | 6.9% (active)
40 | CCCCCNCCCCCNc1cc(OC)cc2cccnc12 | 88.6% (inactive)
41 | Cc1cc(O)ccc1C1=NN(c2ccc(S(N)(=O)=O)cc2)C(=O)CC1 | 22.4% (inactive)
42 | CC(=O)OC1Oc2cc(C)c(C)cc2-c2oc(=O)c(-c3ccc(F)cc3)cc21 (stereo not drawn) | 28.5% (inactive)
43 | CCCCCCCCCCCCCCCC1=NCC[N+]1(CCO)CCO | 71.1% (inactive)
44 | Nc1cc2nc3ccccc3oc-2cc1=O | 60.6% (inactive)
45 | CCOC(=O)C(=CNc1ccccc1Cl)C(=O)OCC | 91.4% (inactive)
46 | O=[N+]([O-])c1cc(F)c2cccnc2c1O | 92.9% (inactive)
47 | O=C1C=CC(=O)N1CO | 129% (inactive)
48 | COc1ccc(C2C=C(c3ccc(Cl)cc3)N=C3SC=CN32)cc1 (stereo not drawn) | 104% (inactive)
49 | CCCCCc1c(C)[nH]c(/C=C2\N=C(c3ccc[nH]3)C=C2CC)c1C | -78.8% (active)
50 | COc1ccc(CCN2COc3c([C@@H](C)CCC=C(C)C)ccc(C)c3C2)cc1OC | 44.6% (inactive)
51 | Cc1nc([C@H]2CC[C@H]3[C@@H]4CCC5=CC(=O)CC[C@]5(C)[C@H]4CC[C@]23C)cs1 | 43.7% (inactive)
52 | CC(=O)OC1Oc2ccccc2-c2oc3nc(=N)n(C)c-3cc21 (stereo not drawn) | 96% (inactive)
53 | Cn1c(=O)c2c3c(oc2c2ccccc21)C(=O)c1ccccc1C3=O | 76.9% (inactive)
54 | CN(CCO)c1ccc(N2Cc3ccccc3OC3=C2C(=O)c2c(O)ccc(O)c2C3=O)cn1 | -2.37% (active)

Row | Compound | growth
55 | Fc1ccc(-c2nnc(N3CCOCC3)c3ccccc23)cc1 | 109% (inactive)
56 | CC(=O)[C@@]1(O)[C@H](C)C[C@H]2[C@@H]3C=C(C)C4=Cc5c(cnn5-c5ccccc5)C[C@]4(C)[C@H]3[C@@H](O)C[C@@]21C | 27.1% (inactive)
57 | N#Cc1c(N)n(C2OC(CO)C(O)C2O)c2ncnc(N)c12 (stereo not drawn) | -7.81% (active)
58 | CCCCCCCCCCCCCCCCCC1=NC(C)(C)CN1C(C)(C)CO | -7.97% (active)
59 | CC(=O)OC1Oc2cc(C)c(C)cc2-c2oc(=O)c(-c3cc4ccccc4oc3=O)cc21 (stereo not drawn) | 94.7% (inactive)
60 | SCc1ccc(CS)cc1 | 109% (inactive)
61 | CC1=C(C(=O)Nc2ccc(F)cc2)C(c2ccccc2)C2=C(CC(C)(C)CC2=O)N1 (stereo not drawn) | 79.7% (inactive)
62 | O=C(C(=O)c1cccnc1)c1cccnc1 | 97.5% (inactive)
63 | Clc1ccc2c(c1)-n1cccc1C(c1ccc3ccccc3c1)=NC2 | 77.8% (inactive)
64 | F | 8.42% [6.87 mM] (active)
65 | COc1cccc(OCC(O)CN2CCN(c3ccccc3)CC2)c1 (stereo not drawn) | 100% (inactive)
66 | CSCCC1NC(=O)C(C(C)=Nc2ccccc2)=C1O (stereo not drawn) | 104% (inactive)
67 | CC(OC(=O)Nc1cccc(Cl)c1)C(=O)O (stereo not drawn) | 96.8% (inactive)
68 | C1=C\CCCCN2CC[C@H]3[C@H](CCCC/C=C\CCCN4C[C@@H](CCCCC/1)C[C@@H]3C4)C2 | 77.5% (inactive)
69 | CCOc1c(C#N)c2c(N)ncnc2n1C1OC(CO)C(O)C1O (stereo not drawn) | 62.4% (inactive)
70 | COc1cc(/C=C/c2ccc3c(Br)cc(Br)c(O)c3n2)ccc1O | 6.88% (active)
71 | Cc1ccc(O)c(Cc2ccccc2)c1 | 99.7% (inactive)
72 | c1ccc2c(c1)cnc1ccccc12 | 101% (inactive)
73 | O=C(Nc1ccc(Oc2ccc(NC(=O)Nc3ccccc3Cl)cc2)cc1)Nc1ccccc1Cl | 70.3% (inactive)
